Source: PubChem BioAssay
Most compounds without a hit are left out; they make up all but 19% or so of the library.
KB-V1 cytotox: kills drug-selected multidrug resistant KB-V1 cells; KB-V1 MDR cells viability, CellTiter-Glo, 72 h; Potency, µM (series often up to 46.1 µM), actives largely listed as cytotoxic; actives 3.4% (n = 400,000); also: nearly all actives have a fitted effect of over 60% in size
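Readout: CellTiter-Glo luminescence, 10 min after addition. Cells: KB-V1 MDR subline, 72 h at 37 degrees C with compound. Analysis: corrected, normalized data fitted to concentration-effect curves.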
HT1080NT lethal: kills 2HG-producing HT-1080-NT fibrosarcoma cells | HT-1080-NT fibrosarcoma viability, CellTiter-Glo ATP luminescence, 48 h | Potency, µM (doses to about 46.1 µM), for inactives: at the highest dose activity, negative = less viability, most hits filed as cytotoxic | actives 1.6% (n = 360,000);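 also: NT is the 2HG producing partner of a matched IDH1 knockdown line; 0% = DMSO-treated cells and -100% = media-only wells without cells; nearly all actives have a fitted effect of over 55% in size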
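Compounds were tested in concentration-response format on HT-1080-NT cells for 48 hours at 37 degrees C. Cell viability came from CellTiter-Glo luminescence; curves were classified by r2, response magnitude and activity.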
HT1080 IDH1KD tx: toxicity to HT-1080 IDH1 knockdown cells (counter line) | HT-1080 IDH1 knockdown viability, ATP luminescence, 48 h | Potency, µM (highest dose often 46.1 µM), for inactives: top-dose activity, negative = toxicity, hits mostly cytotoxic | actives 2% (n = 360,000);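 also: 0% = DMSO wells and -100% = cell-free medium wells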
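Viability of IDH1-knockdown HT-1080 fibrosarcoma cells was assessed by CellTiter-Glo after 48 h at 37 °C with titrated compound; concentration-effect curves were classified by fit quality and response size.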
TDP1 cell noCPT: qHTS for Inhibitors of human tyrosyl-DNA phosphodiesterase 1 (TDP1): qHTS in cells in absence of CPT | DT40 Tdp1-/- hTDP1 cells, no CPT, ATP luminescence, 48 h | Potency, µM (top dose mostly 46.2 µM), inactives show at the highest dose activity change, negative = growth inhibition, hits mostly inhibitors | actives 15% (n = 420,000) | AID 686978, 2013; also: nearly all actives have a fitted effect of over 55% in size
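Chicken DT40 Tdp1-/- cells complemented with human TDP1, screened without camptothecin (DMSO vehicle only), 400 cells/well. Compounds pin-transferred, cells incubated at 37 °C for at least 48 hr. Growth read as ATP-dependent luminescence (CellTiter-Glo, 30 min at RT).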
KB-3-1 cytotox: kills parental KB-3-1 adenocarcinoma cells | KB-3-1 viability, CellTiter-Glo ATP luminescence, 72 h | AID 1347075 | Potency, µM (highest dose often 46.1 µM), most hits filed as cytotoxic | actives 1.4% (n = 400,000); also: nearly all actives have a fitted effect of over 60% in size
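Parental KB-3-1 viability, qHTS format: 72 h compound exposure, 37 °C; CellTiter-Glo; media-only wells and DMSO plates as controls; concentration-effect fits on corrected data.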
DT40 TDP1 CPT: growth inhibition of DT40 Tdp1-/-;hTDP1 cells with camptothecin (screen for TDP1 inhibitors) | chicken DT40 Tdp1-/-;hTDP1 cells + 20 nM CPT, ATP luminescence, 48 h | Potency, µM (series often up to 46.2 µM), without a hit: at the top dose activity change, negative = growth inhibition, usual class: inhibitors | actives 12% (n = 420,000) | AID 686979; also: nearly all actives have a fitted effect of over 55% in size
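Chicken DT40 Tdp1-/- cells stably complemented with human TDP1 were seeded at 400 cells/well in medium containing 20 nM camptothecin, exposed to pin-transferred compounds, and grown at 37 °C for at least 48 hr. Viability was read as ATP luminescence.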
Active calls of the source: *; [ ] = another dose, or the depositor's remark. Calls follow the shape of the dose curve; as a rule, active = well fitted curve in the direction sought with a large enough effect; inconclusive = small, poorly fitted or top-dose-only effect, or another doubt; inactive = no such curve, though single readings can be large; an effect the other way counts as inactive or inconclusive. Unless noted, % is scaled to controls: 0 for no effect and ±100 for the full control effect; potency is read from the fitted curve at half-maximal effect.

Results for CCOc1ccc(NC(=O)C2CCN(C(=O)N3CC(C)Oc4ccc(Cl)cc43)CC2)cc1 (stereo not drawn) ?
KB-V1 cytotox: inactive; TDP1 cell noCPT: 14.6µM*; KB-3-1 cytotox: inactive; DT40 TDP1 CPT: 23.1µM*

What do the screens show for `CC(C)Cc1nc2oc3c(NCC(C)O)ncnc3c2c2c1CCCC2` (stereo not drawn)?
KB-V1 cytotox: inactive; HT1080NT lethal: -2.2%; HT1080 IDH1KD tx: -3.7%; TDP1 cell noCPT: 14.6µM*; KB-3-1 cytotox: inactive; DT40 TDP1 CPT: inconclusive

How did Cc1ccc(C2NC(=O)c3ccccc3N2)c(C)c1 (stereo not drawn) do in these assays?
KB-V1 cytotox: 5.8µM*; HT1080NT lethal: 7.31µM*; HT1080 IDH1KD tx: 18.4µM*; TDP1 cell noCPT: 2.91µM*; KB-3-1 cytotox: 3.66µM*; DT40 TDP1 CPT: 2.06µM*

Results for Cn1c(COc2ccc(Cl)cc2)nnc1SCc1ncc(-c2ccccc2)o1 ?
KB-V1 cytotox: inactive; HT1080NT lethal: -0.7%; HT1080 IDH1KD tx: -20.4%; TDP1 cell noCPT: 16.4µM*; KB-3-1 cytotox: inactive; DT40 TDP1 CPT: inconclusive

What do the screens show for `Cc1cc(C(=O)N2CCN(c3ncccn3)CC2)c(C)o1`?
KB-V1 cytotox: inactive; HT1080NT lethal: 7.6%[9.24 µM]; HT1080 IDH1KD tx: -28.5%; TDP1 cell noCPT: 23.1µM*; KB-3-1 cytotox: inactive; DT40 TDP1 CPT: 13µM*

What do the screens show for `CC1(Cc2ccc(Cl)s2)C(=O)Nc2c(Cl)ccc(Cl)c21` (stereo not drawn)?
KB-V1 cytotox: inactive; HT1080NT lethal: inconclusive; HT1080 IDH1KD tx: inconclusive; TDP1 cell noCPT: inconclusive; KB-3-1 cytotox: inactive; DT40 TDP1 CPT: inconclusive

How did O=C(N/N=C/C(Br)=C\c1ccccc1)c1ccc2nc[nH]c2c1 do in these assays?
KB-V1 cytotox: inactive; HT1080NT lethal: 0.2%; HT1080 IDH1KD tx: inconclusive; TDP1 cell noCPT: 14.6µM*; KB-3-1 cytotox: inconclusive; DT40 TDP1 CPT: 10.3µM*

How did CC1CCCCN1CCCOC(=O)c1ccccc1 (stereo not drawn) do in these assays?
TDP1 cell noCPT: 3.3%; DT40 TDP1 CPT: -5.9%

How did CCc1ccc(S(=O)(=O)N2CC(=O)Nc3ccccc32)cc1 do in these assays?
KB-V1 cytotox: inactive; HT1080NT lethal: -2.4%; HT1080 IDH1KD tx: -4.3%; TDP1 cell noCPT: -18.3%; KB-3-1 cytotox: inactive; DT40 TDP1 CPT: -7.9%

Results for CC(=O)Nc1ccc(NC2=CC(=O)c3ccccc3C2=O)cc1 ?
KB-V1 cytotox: inactive; HT1080NT lethal: inconclusive; HT1080 IDH1KD tx: inconclusive; TDP1 cell noCPT: -6.0%; KB-3-1 cytotox: inactive; DT40 TDP1 CPT: 12.6%

What do the screens show for `CC(C)C#Cc1cnc2c(c1)C(=O)N([C@@H](C)CO)C[C@@H](C)[C@H](CN(C)Cc1cccc(F)c1)O2`?
KB-V1 cytotox: inactive; HT1080NT lethal: -24.5%; HT1080 IDH1KD tx: -21.6%; TDP1 cell noCPT: inconclusive; KB-3-1 cytotox: inactive; DT40 TDP1 CPT: inconclusive

What do the screens show for `Cc1c(C)c2c(OCC(=O)N[C@@H](CC(C)C)C(=O)O)cc3c(c2oc1=O)CCC(C)(C)O3`?
KB-V1 cytotox: inactive; HT1080NT lethal: inconclusive; HT1080 IDH1KD tx: -0.3%; TDP1 cell noCPT: -8.5%; KB-3-1 cytotox: inactive; DT40 TDP1 CPT: 5.8%

How did CO[C@H]1C[C@H](O[C@H]2[C@H](C)[C@@H](O[C@@H]3O[C@H](C)C[C@H](N(C)C)[C@H]3O)[C@@H](C)C[C@]3(CO3)C(=O)[C@H](C)[C@@H](O)[C@@H](C)[C@@H](C)OC(=O)[C@@H]2C)O[C@@H](C)[C@@H]1O do in these assays?
TDP1 cell noCPT: 3.7%[21.1 µM]; DT40 TDP1 CPT: -22.6%[21.1 µM]

What do the screens show for `COC(=O)[C@H](Cc1c[nH]c2ccccc12)NC(=O)NCc1ccccc1`?
KB-V1 cytotox: inactive; HT1080NT lethal: 3.1%; HT1080 IDH1KD tx: 0.0%; TDP1 cell noCPT: 3.9%; KB-3-1 cytotox: inactive; DT40 TDP1 CPT: 10.5%

Results for COc1cc2c(cc1NC(=O)/C=C/c1cc(OC)c(OC)c(OC)c1)oc1ccccc12 ?
KB-V1 cytotox: inactive; HT1080NT lethal: -0.5%; HT1080 IDH1KD tx: -5.5%; TDP1 cell noCPT: 14.6µM*; KB-3-1 cytotox: inactive; DT40 TDP1 CPT: 20.6µM*

How did Cc1ccc(C)c(NC(=O)CSc2ncc3c(n2)-c2ccc(Cl)cc2N(C)S3(=O)=O)c1 do in these assays?
TDP1 cell noCPT: 18.4µM*; DT40 TDP1 CPT: inconclusive

What do the screens show for `Cc1cc(Br)ccc1NC(=O)c1cc2c(=O)n(C)c3cc(Cl)ccc3c2s1`?
KB-V1 cytotox: inactive; TDP1 cell noCPT: inconclusive; KB-3-1 cytotox: inactive; DT40 TDP1 CPT: inconclusive

Results for COc1c(C)cc(S(=O)(=O)NCc2ccccn2)c(C)c1C ?
KB-V1 cytotox: inactive; HT1080NT lethal: 10.2%; HT1080 IDH1KD tx: 15.4%; TDP1 cell noCPT: 12.0%; KB-3-1 cytotox: inactive; DT40 TDP1 CPT: 9.2%

Results for COc1ccc2[nH]c(=O)c(CN(CC3CCCO3)C(=S)Nc3ccccc3)cc2c1 (stereo not drawn) ?
KB-V1 cytotox: inactive; HT1080NT lethal: -7.6%; HT1080 IDH1KD tx: 1.0%; TDP1 cell noCPT: inconclusive; KB-3-1 cytotox: inactive; DT40 TDP1 CPT: inconclusive

What do the screens show for `CC1(Cc2ccccc2OC(F)(F)F)C(=O)Nc2c(Cl)ccc(Cl)c21` (stereo not drawn)?
KB-V1 cytotox: inactive; HT1080NT lethal: inconclusive; HT1080 IDH1KD tx: -21.4%; TDP1 cell noCPT: 23.1µM*; KB-3-1 cytotox: inactive; DT40 TDP1 CPT: 16.4µM*

What do the screens show for `Cc1ccc(OCCCn2c(=O)sc3ccccc32)cc1`?
KB-V1 cytotox: inactive; HT1080NT lethal: -2.8%; HT1080 IDH1KD tx: -1.3%; TDP1 cell noCPT: -14.6%; KB-3-1 cytotox: inactive; DT40 TDP1 CPT: -3.0%

What do the screens show for `COc1ccc(OC)c(CNC(=O)CCCn2ccc3cc(S(=O)(=O)N4CCCC4)ccc32)c1`?
KB-V1 cytotox: inconclusive; HT1080NT lethal: -7.9%; HT1080 IDH1KD tx: -19.1%; TDP1 cell noCPT: inconclusive; KB-3-1 cytotox: inconclusive; DT40 TDP1 CPT: 14.6µM*

How did c1ccc(Nc2nc(Nc3ccccc3)nc(N3CCNCC3)n2)cc1 do in these assays?
KB-V1 cytotox: inconclusive; HT1080NT lethal: 23.1µM*; HT1080 IDH1KD tx: inconclusive; TDP1 cell noCPT: inconclusive; KB-3-1 cytotox: inactive; DT40 TDP1 CPT: inconclusive
